Screens: PubChem BioAssay, National Center for Advancing Translational Sciences (NCATS)
Compounds with a hit are over-represented: about 19% of the library has one in this group of screens.
DT40 TDP1 no CPT = qHTS for Inhibitors of human tyrosyl-DNA phosphodiesterase 1 (TDP1): qHTS in cells in absence of CPT; Potency, µM (doses to about 46.2 µM), usual class: inhibitors; hit rate 15% among 420,000; DT40 Tdp1-/- hTDP1 cells, no CPT, ATP luminescence, 48 h; AID 686978, 2013; note: nearly all actives have a fitted effect of over 55% in size
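Growth kinetics read by CellTiter-Glo luminescence after ≥48 hr at 37 °C. Cells: DT40 Tdp1-/- stably carrying human TDP1, 400 per well, compound exposure in the absence of CPT (DMSO vehicle).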
HT1080 IDH1KD tx = qHTS for induction of synthetic lethality in tumor cells producing 2HG: qHTS for the HT-1080-IDH1KD cell line; HT-1080 IDH1 knockdown viability, ATP luminescence, 48 h; Potency, µM (doses to about 46.1 µM), actives largely listed as cytotoxic; hit rate 2% among 360,000; AID 686971, 2013
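IDH1KD HT-1080 cells, 750/well, RPMI + 5% FBS; compound pinned after 2 h settling; 48 h, 37 °C; CellTiter-Glo luminescence; % activity normalised to DMSO and no-cell wells; curves fitted, classed by r2 and efficacy.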
KB-V1 cytotox = qHTS assay for MDR1-selective chemotherapeutics: Primary screen using the drug-selected MDR subline cells KB-V1. KB-V1 MDR cells viability, CellTiter-Glo, 72 h. Potency, µM (series often up to 46.1 µM), most hits filed as cytotoxic. AID 1347076, 2019. hit rate 3.4% among 400,000; note: nearly all actives have a fitted effect of over 60% in size
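Compound-treated KB-V1 multidrug-resistant cells, 72 h, 37 degrees C; viability by CellTiter-Glo. Fitted qHTS curves give the values.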
DT40 TDP1 CPT = qHTS for Inhibitors of human tyrosyl-DNA phosphodiesterase 1 (TDP1): qHTS in cells in presence of CPT | chicken DT40 Tdp1-/-;hTDP1 cells + 20 nM CPT, ATP luminescence, 48 h | AID 686979, 2013 | Potency, µM (titrated, usually from 46.2 µM), most hits filed as inhibitors | hit rate 12% among 420,000; note: nearly all actives have a fitted effect of over 55% in size
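Chicken DT40 Tdp1-/- cells complemented with human TDP1, 400 cells/well, exposed to compounds plus 20 nM camptothecin for at least 48 h at 37 C; viability read as ATP content by CellTiter-Glo luminescence.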
KB-3-1 tox = qHTS assay for MDR1-selective chemotherapeutics: Primary screen using the parental adenocarcinoma cell KB-3-1; AID 1347075, 2019; hit rate 1.4% among 400,000; Potency, µM (highest dose often 46.1 µM), most hits filed as cytotoxic; KB-3-1 viability, CellTiter-Glo ATP luminescence, 72 h; note: nearly all actives have a fitted effect of over 60% in size
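Viability of parental KB-3-1 cells, measured by CellTiter-Glo luminescence, followed a 72 h incubation at 37 °C with pinned compounds in phenol-red-free DMEM containing 10% FBS.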
HT1080-NT tox = qHTS for induction of synthetic lethality in tumor cells producing 2HG: qHTS for the HT-1080-NT fibrosarcoma cell line; HT-1080-NT fibrosarcoma viability, CellTiter-Glo ATP luminescence, 48 h; Potency, µM (series often up to 46.1 µM), most hits filed as cytotoxic; hit rate 1.6% among 360,000;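 note: NT is the 2HG producing partner of a matched IDH1 knockdown line; nearly all actives have a fitted effect of over 55% in size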
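Read-out is CellTiter-Glo luminescence after 10 minutes at room temperature, following 48 hours' compound treatment of HT-1080-NT cells (750 cells/well, RPMI, 5% FBS, 37 degrees C).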
Numbers stand for hits; i = inactive; ? = inconclusive; nt = not tested or not shown; ! = repeats disagree; [ ] = another dose, or the depositor's remark. Calls come from the whole dose curve; as a rule, active = well fitted curve in the direction sought with a large enough effect; inconclusive = small, poorly fitted or top-dose-only effect, or another doubt; inactive = no such curve, though single readings can be large; an effect the other way counts as inactive or inconclusive.

SMILES	DT40 TDP1 no CPT	HT1080 IDH1KD tx	KB-V1 cytotox	DT40 TDP1 CPT	KB-3-1 tox	HT1080-NT tox
Cc1ccc(OCC(=O)Nc2ccccc2-c2ccccc2NC(=O)COc2ccc(C)cc2)cc1	21µM	i	?	?	i	i
COc1ccc(C=CC(=O)c2ccc3cc(OC)c(OC)cc3c2)cc1OC	5.8µM	?	i	?	?	i
CCN(CC)C(=O)c1[nH]cnc1C(=O)N[C@@H](Cc1ccccc1)C(=O)OC(C)(C)C	?	i	i	?	i	i
Cc1ccc(OCCCCN2CCC(C)CC2)cc1	i	i	i	i	i	i
CCOc1ccccc1C(=O)NC(C(=O)OCn1nnc2ccccc2c1=O)C(C)C (configuration not stated)	26µM	i	i	?	i	i
CNC(=S)N1N=C(c2ccc(Br)cc2)CC1c1ccc(Br)cc1 (configuration not stated)	12µM	i	i	15µM	i	i
Cc1c(-c2nnc(SCC(=O)Nc3ccccc3F)o2)nnn1-c1ccc(F)cc1	i	nt	nt	i	nt	nt
CN(Cc1cnccn1)Cc1cn(Cc2ccccc2)nc1-c1ccc2c(c1)OCO2	i	i	i	i	i	i
CCCc1nc2ccc(C)cn2c1Cc1ccccc1C(F)(F)F	?	32.6µM	i	?	i	25.9µM
C[C@H](c1ccccc1)N1C[C@@H](COCc2ccccc2)Oc2cc(N3CCC[C@@H]3CO)ccc2S1(=O)=O	21µM	?	?	?	i	i
O=C(Nc1ccc(N2CCOCC2)c(Cl)c1)c1cccc(F)c1	?	i	i	i	i	i
COc1ccc(C(=O)NC(CC(C)C)C(=O)O)cc1OC (configuration not stated)	i	i	i	i	i	i
O=C(CCC(=O)Nc1cccc(Cl)c1)N/N=C/c1cc([N+](=O)[O-])ccc1O	?	i	i	?	i	?
CC(=O)NC(c1ccc(F)c(F)c1)c1nc(-c2cccc(C(C)C)c2)cs1 (configuration not stated)	23.1µM	?	i	16.4µM	i	i
O=C(Nc1ccc(S(=O)(=O)N(Cc2ccccc2)c2ccccc2)cc1)c1ccccc1F	?	nt	i	?	i	nt
COCCCNC(=O)C1CCC(Cn2c(=O)c3sccc3n(C)c2=O)CC1 (configuration not stated)	i	nt	i	i	i	nt
CCCCCCN1C[C@@H](O)[C@H](n2cc(-c3ccc(F)cc3)nn2)C[C@@H]1c1ccccc1	?	i	?	i	i	i
O=C(N/C(=C/c1cccs1)C(=O)N1CCCCCC1)c1ccccc1	i	i	21µM	i	i	i
Cc1nn(CC(=O)N2CCN(c3cccc(C(F)(F)F)c3)CC2)c(=O)c2cccn12	23µM	i	i	15µM	i	i
Cc1ccc(OCc2n[nH]c(=S)n2C2CCCCC2)cc1	18.4µM	i	?	29.1µM	i	i
C=CCSc1nc(-c2ccc(OC)cc2)c(C#N)c(=O)n1CC=C	26µM	?	i	16µM	i	i
COc1cc(NC(=O)CN(C)C2CCCCC2)c(C)cc1[N+](=O)[O-]	?	i	4.11µM	i	i	i
CCCCOC(=O)c1sc2nc(N3CCOCC3)c3c(c2c1N)CC(C)(C)OC3	i	i	i	i	?	i
COc1cccc(CN2CCN(C(=O)[C@H]3O[C@@H](n4cnc5c(N)ncnc54)[C@H](O)[C@@H]3O)CC2=O)c1	i	i	i	i	i	i
Cc1ccc(-n2c(SCC(=O)Nc3ccc4c(c3)OCO4)nc3c([nH]c4ccccc43)c2=O)cc1	?	nt	nt	i	nt	nt
SMILES	DT40 TDP1 no CPT	HT1080 IDH1KD tx	KB-V1 cytotox	DT40 TDP1 CPT	KB-3-1 tox	HT1080-NT tox
O=C(Nc1nc(-c2cc(F)ccc2F)cs1)C1=COCCO1	?	i	?	18µM	i	i
CN1C(=O)CSc2ccc(NC(=O)Nc3ccccn3)cc21	?	?	i	29.1µM	?	i
CCOc1cc(N2CCOCC2)c(OCC)cc1NC(=O)c1cc(-c2ccco2)nc2ccccc12	23µM	i	i	?	i	i
Cc1ccc(S(=O)(=O)N(CC(=O)NCCc2ccc(Cl)cc2)c2ccccc2C)cc1	13µM	nt	i	18µM	i	nt
Cc1ccc(S(=O)(=O)CCC(=O)Nc2nc(-c3cccnc3)cs2)cc1	?	i	i	15µM	i	i
COc1ccc(S(=O)(=O)N2CCOCC2)cc1NC(=O)CN(C)Cc1c(F)cccc1Cl	21µM	i	?	?	i	i
CCC(=O)N1CCc2cc(CNC(=O)C(CC)c3ccccc3)ccc21 (configuration not stated)	i	nt	nt	i	nt	nt
Cc1ccc(C)c(N2CCN(C(=O)Cn3cccc3)CC2)c1	i	i	i	?	?	i
COc1cccc(-c2ccc3c(c2)O[C@@H](CN(C)Cc2cncnc2)[C@@H](C)CN([C@H](C)CO)S3(=O)=O)c1	9.2µM	i	i	23µM	i	i
CCOc1ccc(Nc2c(S(=O)(=O)c3ccccc3)cnc3ccc(CC)cc23)cc1	?	nt	?	?	i	nt
CCCCNCCOCCOc1ccc(C)cc1Br	23.1µM	i	16.4µM	16.4µM	i	i
Cc1ccccc1OCCC(=O)N(CC(=O)Nc1ccccc1C(F)(F)F)Cc1ccco1	i	i	i	i	i	i
CCOc1ccccc1/C=C/C(=O)NCC(=O)N1CCC(N(C)C2CCCCC2C)CC1 (configuration not stated)	?	i	i	?	i	i
O=C(c1ccccc1)N(Cc1nc2ccccc2c(=O)[nH]1)C1CCCC1	i	i	?	i	i	i
Cc1ccc(S(=O)(=O)N2[C@@H](c3ccccc3)C(C(=O)O)=CC[C@H]2c2ccc(Cl)c(Cl)c2)cc1	i	i	i	i	i	i
Cc1cccc(NC(=O)C(NS(=O)(=O)c2ccc3c(c2)oc(=O)n3C)C(C)C)c1 (configuration not stated)	i	nt	i	i	i	nt
COc1ccc(CNc2oc(COc3cccc(C)c3)nc2C#N)cc1	?	nt	?	4.1µM	i	nt
CCCN1CCC(=NNc2ccc(S(=O)(=O)N3CCOCC3)cc2[N+](=O)[O-])CC1	2.59µM	14.6µM	7.31µM	2.59µM	4.61µM	?
Cc1c(C(=O)N2CCC(C)CC2)c(S(=O)(=O)NCc2ccc(Cl)cc2)c(C)n1C	i	nt	nt	?	nt	nt
CN(C(=O)COC(=O)c1ccc(S(=O)(=O)N2CCOCC2)cc1)C1CCCCC1	i	i	i	i	i	i
CN(Cc1nc2ccccc2n1C)S(=O)(=O)c1ccc(Cl)cc1	25.9µM	i	i	?	i	i
